Reference: PubChem BioAssay (Tox21)
Inconclusive results are not listed. Activity calls are given as the source filed them. The call rests on the fitted dose curve; in most records, active means well fitted cell-killing curve with a large enough effect in the repeat runs; inconclusive means weak or mixed curves, or effect the other way; inactive means flat fitted curve, though single readings scatter.

experiment: qHTS assay to identify small molecule antagonists of the androgen receptor (AR) signaling pathway using the MDA cell line - cell viability counter screen (AID 743041; further: nearly all actives have a fitted effect of over 45% in size); conditions: MDA-kb2 viability, CellTiter-Fluor, 16 h, cells co-treated with R1881 androgen agonist; series mostly up to 70.3 µM; viability change, negative = cytotoxic: at the top concentration
Excerpt: National Center for Advancing Translational Sciences [NCATS]
NIH Chemical Genomics Center [NCGC]
U.S. Environmental Protection Agency [EPA]
National Institutes of Environmental Health Sciences [NIEHS]
National Toxicology Program [NTP]
U.S. Food and Drug Administration [FDA]
Androgen receptor (AR), a nuclear hormone receptor, plays a critical role in AR-dependent prostate cancer and other androgen related diseases. Endocrine disrupting chemicals (EDCs) and their interactions with steroid hormone receptors like AR may cause disruption of normal endocrine function as well as interfere with metabolic homeostasis, reproduction, developmental and behavioral functions. To identify the compounds that inhibit AR signaling, MDA-kb2 AR-luc cell line (from ATCC, deposited by Wilson et al.) was used to screen the Tox21 10K compound library. MDA-kb2 AR-luc cell line is human breast carcinoma cell line that was stably transfected with a luciferase reporter gene under control of the MMTV promoter containing response elements for both androgen receptor (AR) and glucocorticoid receptor (GR). The cytotoxicity of the Tox21 compound library against the MDA-kb2 AR-luc cell line was tested in parallel by measuring the cell viability using CellTiter-Fluor assay (Promega, Madison, WI) in the same wells.
Tox21 Assay Protocol Summary:
MDA-kb2 AR-luc cells were dispensed at 3,000 cells/4 uL/well of culture medium into white wall/solid-bottom 1536-well plates using a Multidrop Combi (ThermoFisher Scientific, Waltham, MA) dispenser. After the assay plates were incubated at a 37C and 0% CO2 for 5 hr, 23 nL of compounds dissolved in DMSO, positive controls or DMSO only was transferred to the assay plate by a Pintool station (Kalypsys, San Diego, CA), followed by addition of 1 uL of agonist (R1881) in culture medium using a Bioraptr Flying Reagent Dispenser (FRD) workstation (Beckman Coulter, Indianapolis, IN, USA). The plates were incubated at a 37C and 0% CO2 for 16 h. After 15.5 h incubation, 1uL of CellTiter-Fluor reagent (Promega) was added using a Bioraptr FRD to each plate for measuring cytotoxicity. The fluorescence intensity was quantified on a ViewLux plate reader (PerkinElmer, Shelton, CT) following 30 min incubation at 37C and 0% CO2.
On the % scale 0 is the no-effect control and ±100 the full control effect.

Row | Compound | viability change, negative = cytotoxic | Potency
1 | NC1CCN(c2cccc(Cl)n2)CC1 | 1.7% (inactive) | –
2 | CNc1ncnc2nc[nH]c12 | -6.48% [at 95 µM] (inactive) | –
3 | N#CCc1ccccc1[N+](=O)[O-] | 0.221% (inactive) | –
4 | CC/C=C\CCCCO | -3.97% (inactive) | –
5 | COc1cc(C)cc(O)c1 | -1.04% (inactive) | –
6 | COc1cc(O)cc(O)c1 | 19.5% (inactive) | –
7 | NCCNC(=O)c1ccc(Cl)cn1 | -2.85% (inactive) | –
8 | CC(=O)O[C@H](CC(=O)[O-])C[N+](C)(C)C | 6.1% (inactive) | –
9 | C(=C(c1ccccc1)c1ccccc1)c1ccccc1 | 5.46% (inactive) | –
10 | CC(=O)NC(Cc1ccccc1)C(=O)O (stereo not given) | 6.55% (inactive) | –
11 | CC(C)COC(=O)c1ccccc1O | -0.578% (inactive) | –
12 | NS(=O)(=O)c1cc(C2(O)NC(=O)c3ccccc32)ccc1Cl (stereo not given) | -6.79% [at 32.5 µM] (inactive) | –
13 | C#CC(C)(O)CC(C)C (stereo not given) | 22.8% (inactive) | –
14 | CCC(=O)/C=C/c1ccc(OC)cc1 | -1.71% (inactive) | –
15 | c1ccc(CCCc2ccccn2)cc1 | -1.74% (inactive) | –
16 | CCC(C(=O)NC(N)=O)c1ccccc1 (stereo not given) | – | inactive
17 | c1ccc2cnncc2c1 | 2.26% (inactive) | –
18 | Nc1[nH]c(=O)ncc1F | 7.37% [at 32.5 µM] (inactive) | –
19 | C=CCSCC1Nc2cc(Cl)c(S(N)(=O)=O)cc2S(=O)(=O)N1 (stereo not given) | -3.98% (inactive) | –
20 | COc1ccc(NC(C)=O)cc1 | -0.312% [at 95 µM] (inactive) | –

Row | Compound | viability change, negative = cytotoxic | Potency
21 | CCCOCC(C)OCC(C)O (stereo not given) | -7.19% [at 95 µM] (inactive) | –
22 | CC(C)COC(=O)C(C)C | 2.36% (inactive) | –
23 | O=C(O)C(O)[C@H](O)[C@@H](O)[C@H](O)[C@H](O)CO (stereo not given in full) | -0.574% [at 95 µM] (inactive) | –
24 | Nc1nc2c(ncn2CCC(CO)CO)c(=O)[nH]1 | 3.98% (inactive) | –
25 | Cc1ccccc1Br | -0.49% (inactive) | –
26 | NC(=S)Nc1cccc2ccccc12 | -0.0936% [at 8.47 µM] (inactive) | –
27 | O=C(O)c1cccc(C(=O)O)n1 | 4.83% (inactive) | –
28 | NC(=O)c1ncn([C@@H]2O[C@H](CO)[C@@H](O)[C@H]2O)c1N | -9.63% (inactive) | –
29 | O=C(O)Cc1cc(I)c(Oc2cc(I)c(O)c(I)c2)c(I)c1 | 1.83% (inactive) | –
30 | Cc1cc(C)c(NC(=O)CN(CC(=O)O)CC(=O)O)c(C)c1Br | -5.39% (inactive) | –
31 | COC(=O)CCCC(=O)O | -2.98% (inactive) | –
32 | C/C=C1\C(=O)C[C@H]2[C@@H]3CCC4=CC(=O)CC[C@]4(C)[C@H]3CC[C@]12C | -5.26% (inactive) | –
33 | O=C(O)c1ccccc1S | 17.5% (inactive) | –
34 | OCc1ccccn1 | 1.73% (inactive) | –
35 | COc1nc(C)nc(N)n1 | -2.99% (inactive) | –
36 | CCCCCCOC(=O)c1ccccc1O | -0.535% (inactive) | –
37 | O=[N+]([O-])c1ccc(CCO)cc1 | 0.212% (inactive) | –
38 | [O-][N+](=Nc1ccccc1)c1ccccc1 | – | inactive
39 | O=S(=O)(c1cccc2cnccc12)N1CCCNCC1 | -5.06% (inactive) | –
40 | C[C@H](O)C(=O)Nc1c(I)c(C(=O)NC(CO)CO)c(I)c(C(=O)NC(CO)CO)c1I | -1.9% [at 32.5 µM] (inactive) | –
